From PubChem BioAssay (EPA / NIEHS)
Calls of active or inactive are those of the source. The calls were made as follows: active = hit-call score of the fitted dose curve at least 0.9, where 1 is the maximum; inactive = score below 0.9.

Assay: APR_HepG2_MitoMass_24hr: Apredica 24-hour HepG2 Assay for Mitochondrial Mass (AID 2282912)
Settings: high-content imaging, actives raise or lower the signal
Protocol: APR_HepG2_24hr is a cell-based, multiplexed-readout assay that uses HepG2, a human liver cell line, with measurements taken at 24 hours after chemical dosing in a 384-well plate.APR_HepG2_MitoMass_24hr is one of 10 assay component(s) measured or calculated from the APR_HepG2_24hr assay. It is designed to make measurements of cell phenotype, a form of morphology reporter, as detected with fluorescence intensity signals by HCS Fluorescent Imaging technology.Data from the assay component APR_HepG2_MitoMass_24hr was analyzed into 1 assay endpoint. This assay endpoint, APR_HepG2_MitoMass_24hr, was analyzed with bidirectional fitting relative to DMSO as the negative control and baseline of activity. Using a type of morphology reporter, gain or loss-of-signal activity can be used to understand changes in the signaling. Furthermore, this assay endpoint can be referred to as a primary readout, because this assay has produced multiple assay endpoints where this one serves a signaling function. To generalize the intended target to other relatable targets, this assay endpoint is annotated to the cell morphology intended target family, where the subfamily is organelle conformation.
Cells were treated with dimethyl sulfoxide (DMSO) as a solvent control at a final concentration of 0.5% v/v or with compounds in DMSO with a resulting final DMSO concentration of 0.5% v/v. Compound treatment was done at concentrations of 0.39, 0.78, 1.56, 3.12, 6.24, 12.5, 25, 50, 100, and 200 uM in duplicate on each plate. Cells were treated with compounds for 1, 24, or 72 hr. Carbonyl […] m-chloro-phenylhydrazone (CCCP) and taxol were used as positive controls for mitochondrial function and cytoskeletal stability, respectively; DMSO served as the negative control for this experiment. Cells were fixed by the direct addition of 50 uL formaldehyde in Hank's Balanced Salt Solution (HBSS) to a final concentration of 3.7%. After incubation in the fixation medium for 30 min at room temperature (293-298 K), cells were rinsed twice with HBSS and treated with cell permeabilization buffer (16 uL of 0.5% Triton X-100) for 10 min at room temperature (293-298 K) before labeling. For mitochondrial membrane potential and mitochondrial measurements, pre-fixed cells were incubated with 50 uL of MitoTracker Red CMXRos (Invitrogen) at a concentration of 250 nM for 30 min before fixation. In the remaining cases, post-fixed cells were labeled by incubation with a multiplexed mixture of primary antibodies in HBSS for 60 min at room temperature (293-298 K) to detect immunoreactivity of c-Jun (1:500), phospho-histone H3 (1:100), phospho-histone H2A.x (1:200), p53 (1:400), alpha-tubulin (1:200) and Hoechst 33342 (2 ug/mL). Cells were labeled for multiplexed imaging on two separate plates: a) Hoechst 33342, MitoTracker Red, phospho-histone H3, and alpha-tubulin, and b) Hoechst 33342, phospho-histone H2A.x, and c-Jun. A final rinse with HBSS (50 uL) was performed before analysis. The primary and secondary antibodies for the proteins were phospho-histone H3 (rabbit anti-phospho-histone H3 and FITC-donkey anti-rabbit IgG), phospho-histone H2A.x (mouse anti-phospho-histone H2A.x and FITC-donkey anti-mouse IgG), c-Jun (rabbit anti-phospho-c-Jun and Cy3-donkey anti-rabbit IgG), p53 (sheep anti-p53 and Cy5-donkey anti-sheep IgG), alpha-tubulin (mouse anti-alpha-tubulin and Cy5-donkey anti-mouse IgG). These antibodies are available as the CellCiphr HepG2 assay kit (Millipore).Digital images of each well were captured using a Cellomics ArrayScan VTI (Thermo Scientific Cellomics) (0.8 NA objective, 0.63x optical coupler, and XF-93 filter set) at 20x magnification. The images were acquired using the autofocus feature of the ArrayScan instrument, which entails the following steps. First, the camera focuses on channel 1 (Hoechst 33342), where nuclei are identified. Second, a Z offset of 1 um is used for capturing mitochondria (MitoTracker Red). […]

| SMILES | AC50 | outcome |
| --- | --- | --- |
| CN(C)C(=O)C1(N2CCCCC2)CCN(CC[C@@]2(c3ccc(Cl)c(Cl)c3)CN(C(=O)c3ccccc3)CCO2)CC1 | 7.74 µM (active) |  |
| CCCCCCCCCC(=O)O |  | inactive |
| c1ccc(C[n+]2cccc3ccccc32)cc1 | 167 µM (active) |  |
| CCOC(=O)O[C@H](C)OC(=O)c1ccc2c(c1)cc(C(=O)NC1CCN(C(C)C)CC1)n2Cc1cc(-c2ccc(Cl)s2)on1 | 167 µM (active) |  |
| CCCCCCCCOc1ccc(C(=O)c2ccccc2)c(O)c1 |  | inactive |
| Cc1cccc2ccccc12 |  | inactive |
| O=C(O)c1ccccc1-n1cc(C(=O)O)c(=O)c2cc(Nc3c(F)cc(F)cc3Cl)c(Cl)cc21 |  | inactive |
| CCCC(=O)OCCC(C)C |  | inactive |
| O=C(O)Cc1cc(I)c(Oc2ccc(O)c(I)c2)c(I)c1 |  | inactive |
| CCCCCCCC[Si](OCC)(OCC)OCC |  | inactive |
| COc1cc(C(=O)NC2CCN(C)CC2)ccc1Nc1ncc2c(n1)N(C1CCCC1)CC(F)(F)C(=O)N2C |  | inactive |
| COc1cccc([C@H](O)C2CCN(CCc3ccc(F)cc3)CC2)c1OC |  | inactive |
| C[C@]12CC[C@@H]3c4ccc(O)cc4CC[C@H]3[C@@H]1CCC2=O |  | inactive |
| CCCCCCCCCCCCO |  | inactive |
| CCCCOC(=O)c1ccc(O)cc1 |  | inactive |
| Cc1ncc(CO)c(CO)c1O |  | inactive |
| Cc1oc2c(NC(=O)c3c(Cl)cccc3Cl)cccc2c1C(C)(C)O |  | inactive |
| O=CCCCC=O |  | inactive |
| O=C(OCCCCCCOC(=O)c1ccccc1)c1ccccc1 |  | inactive |
| CC(C)(C)c1cc(/C=C2\SC(N)=NC2=O)cc(C(C)(C)C)c1O | 32.7 µM (active) |  |

| SMILES | AC50 | outcome |
| --- | --- | --- |
| O=C(Nc1ccc(Cl)cc1)Nc1ccc(Cl)c(Cl)c1 |  | inactive |
| O=C=NCCCCCCN=C=O |  | inactive |
| CC/C(=C(/CC)c1ccc(O)cc1)c1ccc(O)cc1 | 46 µM (active) |  |
| Oc1ccc2ccccc2c1 |  | inactive |
| CC(C)(C)c1csc(-c2cc3cc(OCc4ccccc4CC(=O)O)ccc3o2)n1 |  | inactive |
| CCCCOC(=O)CC(CC(=O)OCCCC)(OC(C)=O)C(=O)OCCCC |  | inactive |
| OC12N=C(c3ccccc3)SC1Cc1cc(Cl)ccc12 (stereo not given) |  | inactive |
| Clc1cc(Cl)c2c(c1)N=C1CCCCCN1C2 |  | inactive |
| Cc1occc1C(=O)Nc1ccc(C(=O)N2CCC(F)(F)/C(=C\C(=O)N3CCC(N4CCCCC4)CC3)c3ccccc32)cc1 |  | inactive |
| C[C@]12CC[C@@H]3c4ccc(O)cc4CC[C@H]3[C@@H]1CC[C@H]2O |  | inactive |
| CCN(CC)C(=O)c1cc(S(=O)(=O)Cc2ccccc2)c(N2CCC(c3ccccc3)CC2)cc1N(CC)CCN(C)C | 23.1 µM (active) |  |
| O=C(O)c1ccccc1C(=O)OCc1ccccc1 |  | inactive |
| CCCOC(=O)c1cc(O)c(O)c(O)c1 |  | inactive |
| Oc1ccccc1 |  | inactive |
| O=C1c2ccccc2C(=O)N1CCc1noc(-c2ccc(CN3CCCCCC3)s2)n1 |  | inactive |
| CC(C)(c1cc(Br)c(O)c(Br)c1)c1cc(Br)c(O)c(Br)c1 |  | inactive |
| CC1=CC(=O)/C(=C(/C)O)C(=O)O1 |  | inactive |
| CCCCCCCCCCCC[N+](C)(C)C | 180 µM (active) |  |
| CC(=O)N1CCN(c2ccc(OC[C@H]3CO[C@](Cn4ccnc4)(c4ccc(Cl)cc4Cl)O3)cc2)CC1 |  | inactive |
| COc1ccc2cc(S(=O)(=O)N[C@H](CC(=O)N[C@H](Cc3ccc(CN4[C@H](C)CCC[C@@H]4C)cc3)C(=O)N(C)C(C)C)c3ccc4c(c3)OCO4)ccc2c1 | 12.7 µM (active) |  |
